Results published in PubChem BioAssay.
Calls of active or inactive are those of the source. Unless noted, no rule for the calls is given here.

Tests used:
[1] = A549 cell viability effects, profiling panel, calcein-AM fluorescence, 48 h, basal (AID 1162); details: higher = more signal; also: test concentration not given here
[2] = adipocyte viability effects, profiling panel, cell-based, 3T3-L1 adipocytes, calcein-AM fluorescence, 48 h, basal (AID 1163); details: 3T3-L1 adipocytes viability, higher = more signal; also: test concentration not given here
[3] = HepG2 cell viability effects, profiling panel, calcein-AM fluorescence, 48 h, basal (AID 1164); details: higher = more signal; also: test concentration not given here
[4] = MM1S cell viability effects, profiling panel, calcein-AM fluorescence, 48 h, basal (AID 1165); details: higher = more signal;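 also: viability of MM1S multiple myeloma cells under basal unstimulated conditions; test concentration not given here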
[5] = basal RPMI8226 viability, no added stimulus, profiling panel, cell-based, calcein-AM fluorescence, 48 h, PK04 Diversity Set (AID 1166); details: RPMI8226 myeloma viability, higher = more signal;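 also: cells grown under basal conditions without added stimulus; test concentration not given here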
[6] = basal HepG2 mitochondrial membrane potential changes, profiling panel, cell-based, JC-1 fluorescence, 24 h, 100 nL compound (AID 1167); details: higher = more signal; also: test concentration not given here
[7] = basal 3T3-L1 adipocyte mitochondrial potential changes, profiling panel, cell-based, JC-1 fluorescence, 3T3-L1 adipocytes, 24 h, 100 nL compound (AID 1168); details: JC-1 mitochondrial fluorescence, higher = more signal, called active from +8 up or from −8 down; also: test concentration not given here
[8] = basal RPMI8226 mitochondrial membrane potential changes, profiling panel, cell-based, JC-1 fluorescence, 24 h, 100 nL compound (AID 1169); details: RPMI8226 myeloma, JC-1 mitochondrial potential fluorescence, higher = more signal; also: test concentration not given here
[9] = basal MM1S mitochondrial membrane potential changes, profiling panel, cell-based, JC-1 fluorescence, 24 h, 100 nL compound (AID 1170); details: higher = more signal; also: test concentration not given here
[10] = A549 lung cancer cell viability effects, profiling panel, resazurin fluorescence, 24 h, PK04 Diversity Set (AID 1171); details: higher = more signal, called active from +8 up or from −8 down; also: test concentration not given here
[11] = HepG2 liver cancer cell viability effects, profiling panel, resazurin fluorescence, 24 h, PK04 Diversity Set (AID 1172); details: higher = more signal; also: test concentration not given here
[12] = basal S. cerevisiae growth modulation, no modifier, primary screen, OD600, strain BY4716, 24 h, basal condition (AID 1173); details: OD600, 24 h, higher = more signal, called active from +8 up or from −8 down
[13] = MM1S myeloma cell viability, profiling panel, resazurin fluorescence, basal, 24 h, PK04 Diversity Set (AID 1174); details: higher = more signal, called active from +8 up or from −8 down;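 also: MM1S multiple myeloma cell line; test concentration not given here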
[14] = target: Dihydroorotate dehydrogenase (quinone), mitochondrial (Plasmodium falciparum (isolate 3D7)) (UniProt Q08210); experiment: PfDHODH enzyme inhibitors, primary screen, biochemical, C-terminal His tag, absorbance 600 nm (AID 1175); details: DCIP absorbance 600 nm, higher = more signal, called active from +8 up or from −8 down;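 also: recombinant parasite enzyme with a five histidine tag at its C terminus; test concentration not given here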
Dihydroorotate dehydrogenase (quinone), mitochondrial (Plasmodium falciparum (isolate 3D7)), sequence (Q08210 whole entry, looked up): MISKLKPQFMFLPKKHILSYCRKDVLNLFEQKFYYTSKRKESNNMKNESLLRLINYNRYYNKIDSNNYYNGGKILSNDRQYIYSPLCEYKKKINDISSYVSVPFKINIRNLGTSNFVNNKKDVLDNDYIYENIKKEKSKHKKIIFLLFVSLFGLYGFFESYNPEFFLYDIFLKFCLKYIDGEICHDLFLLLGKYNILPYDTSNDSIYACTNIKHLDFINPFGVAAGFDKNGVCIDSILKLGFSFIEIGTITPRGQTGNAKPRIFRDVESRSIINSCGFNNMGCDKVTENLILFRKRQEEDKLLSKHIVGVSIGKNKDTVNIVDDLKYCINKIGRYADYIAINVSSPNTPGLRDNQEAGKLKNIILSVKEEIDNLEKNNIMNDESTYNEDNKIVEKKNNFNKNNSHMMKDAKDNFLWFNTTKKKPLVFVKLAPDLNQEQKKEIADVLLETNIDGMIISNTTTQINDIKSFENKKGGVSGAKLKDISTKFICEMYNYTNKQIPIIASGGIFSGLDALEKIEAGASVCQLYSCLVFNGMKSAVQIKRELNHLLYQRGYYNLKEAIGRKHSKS

[15] = P. aeruginosa biofilm formation inhibitors, primary screen, strain PAO1, LB-PBS medium, absorbance 600 nm (AID 1176); also: test concentration not given here; details: P. aeruginosa PAO1 growth/biofilm, A600, 12 h; higher = more signal
[16] = S. cerevisiae RM11-1a growth modifiers, primary screen, strain RM11-1a, OD600, basal, 24 h (AID 1177); details: OD600, 24 h, higher = more signal, called active from +8 up or from −8 down;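 also: cultures grown under basal conditions with no added stressor; test concentration not given here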
[17] = E. coli acrAB mutant growth effects, primary screen, E. coli filamentation inducers, strain DRC39, OD650, 24 h (AID 1178); details: higher = more signal, called active from +8 up or from −8 down;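 also: growth measured as culture turbidity by optical density at 650 nm; test concentration not given here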
[18] = E. coli acrAB mutant growth effects, primary screen, E. coli filamentation inducers, strain DRC39, OD650, 48 h (AID 1179);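 also: screen aims at cell division blockers that make cells filament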; details: E. coli DRC39 delta-acrAB growth, higher = more signal, called active from +8 up or from −8 down
[19] = RPMI8226 myeloma cell viability, profiling panel, resazurin fluorescence, basal, 24 h, PK04 Diversity Set (AID 1180); details: higher = more signal;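 also: RPMI8826 multiple myeloma cell line at 5000 cells per well; test concentration not given here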
[20] = target: E3 ubiquitin-protein ligase XIAP (Homo sapiens) (UniProt P98170); experiment: XIAP binders, primary screen, biophysical, small-molecule microarray, fluorescence 635 nm (AID 1181); details: small-molecule microarray binding, higher = more signal;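 also: score merges 667 nm emission and signal to noise over triplicate slides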
E3 ubiquitin-protein ligase XIAP (Homo sapiens), sequence (P98170 whole entry, looked up): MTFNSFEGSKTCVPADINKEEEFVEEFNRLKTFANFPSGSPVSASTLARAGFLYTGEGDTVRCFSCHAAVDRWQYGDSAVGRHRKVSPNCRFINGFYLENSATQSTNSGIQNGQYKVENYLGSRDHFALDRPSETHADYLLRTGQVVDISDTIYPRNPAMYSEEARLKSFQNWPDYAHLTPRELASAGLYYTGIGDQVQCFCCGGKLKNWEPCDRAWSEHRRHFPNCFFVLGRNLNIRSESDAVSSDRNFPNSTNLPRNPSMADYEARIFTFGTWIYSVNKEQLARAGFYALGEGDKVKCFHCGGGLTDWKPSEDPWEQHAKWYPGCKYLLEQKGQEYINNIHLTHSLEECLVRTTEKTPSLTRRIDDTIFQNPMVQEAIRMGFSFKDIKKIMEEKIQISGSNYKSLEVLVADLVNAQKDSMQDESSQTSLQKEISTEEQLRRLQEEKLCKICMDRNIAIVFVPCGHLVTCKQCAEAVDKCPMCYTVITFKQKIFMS

SMILES | z-score [1] | z-score [2] | z-score [3] | z-score [4] | z-score [5] | z-score [6] | z-score [7] | z-score [8] | z-score [9] | z-score [10] | z-score [11] | z-score [12] | z-score [13] | composite z-score [14] | z-score [15] | z-score [16] | z-score [17] | z-score [18] | z-score [19] | composite z-score [20]
CC[C@@H]1C=C(C(=O)O)[C@H](c2ccc(OC)cc2)N1S(=O)(=O)c1ccc(C)cc1 | -0.0984 | -0.32 | -0.183 | 0.107 | -0.23 | -0.955 | -0.687 (inactive) | -0.168 | -0.273 | -0.599 (inactive) | -0.896 | 0.77 (inactive) | -0.675 (inactive) | -1.09 (inactive) | -0.281 (inactive) | -0.391 (inactive) | -0.826 (inactive) | -0.521 (inactive) | -1.16 | -0.0286
COc1cc(CO)cc(I)c1O[C@H]1C=C(C(=O)NCCO)C[C@@H](NC2CCCCCC2)[C@@H]1O | -0.226 | -0.174 | 0.806 | -3.23 | -0.334 | 1.09 | 0.426 (inactive) | -0.441 | -3.21 | 0.406 (inactive) | 0.371 | -4.02 (inactive) | 0.115 (inactive) | 1.11 (inactive) | -0.896 (inactive) | 0.77 (inactive) | 0.901 (inactive) | 0.12 (inactive) | 0.215 | -0.11
CC1CC/C=C\[C@H]2OC34C=CCN(c5ccc6ccccc6c5)C(=O)[C@H]3N(C(C)CO)C(=O)[C@@H]4C2C(=O)O1 (stereo not given in full) | -0.326 | -4.43 | 1.05 | 1.6 | -0.311 | 0.333 | 0.0486 (inactive) | 0.195 | -0.532 | -0.0299 (inactive) | -0.0727 | -0.36 (inactive) | -0.304 (inactive) | 0.631 (inactive) | -0.236 (inactive) | 0.853 (inactive) | 0.0825 (inactive) | 0.509 (inactive) | 0.762 | -0.208
O=C1C[C@@](C(=O)NC2CC2)(c2ccc([N+](=O)[O-])cc2)[C@@H](c2ccc(CO)cc2)N1C1CCCCC1 | 1.91 | 1.24 | -0.0212 | -0.177 | -1.3 | 1.28 | 0.0821 (inactive) | -0.00601 | -1.18 | 1.04 (inactive) | 0.363 | -1.44 (inactive) | 1.23 (inactive) | -6.96 (inactive) | 1.46 (inactive) | -2.37 (inactive) | 0.0991 (inactive) | -0.0005 (inactive) | 1.48 | -0.0574
CC(C)=CCCC=C(C)C(O)C1C=CC2C(=O)N(c3ccccc3)C(=O)C2N1Nc1ccc(C#N)cc1 (stereo not given) | 1.46 | 0.464 | 1.47 | -1.65 | -1.92 | -0.428 | -0.926 (inactive) | -0.483 | -1.29 | -1.18 (inactive) | -1.53 | -0.101 (inactive) | -1.79 (inactive) | -1.49 (inactive) | 1.36 (inactive) | -1.63 (inactive) | -0.0959 (inactive) | 0.65 (inactive) | -2.19 | 0.146
C=C(CCCC)/C(=C/C[C@H](OC(=O)c1ccncc1)c1ccc(OCCO)cc1)c1cnc2ccccc2c1 | 1.09 | 0.464 | 0.014 | -2.55 | -0.499 | 1.98 | -0.689 (inactive) | -0.756 | -0.262 | 1.2 (inactive) | 1.08 | -1.28 (inactive) | -0.0114 (inactive) | -2.89 (inactive) | 0.391 (inactive) | 0.51 (inactive) | 0.709 (inactive) | 0.258 (inactive) | 1.04 | -0.122
COC(=O)C(CC#Cc1ccc2c(c1)[C@]1(C(=O)N2)[C@H](C(=O)NC[C@H](O)c2ccccc2)[C@H]2C(=O)O[C@H](c3ccccc3)[C@H](c3ccccc3)N2[C@@H]1c1ccccc1OCCO)C(=O)OC | -0.101 | 1.14 | -0.272 | -3.29 | -4.57 | -0.0353 | 1.82 (inactive) | -1.16 | -2.1 | 0.422 (inactive) | 0.786 | 1.42 (inactive) | -7.38 (inactive) | -7.26 (inactive) | 1.7 (inactive) | 1.6 (inactive) | 0.0386 (inactive) | -0.477 (inactive) | -6.76 | -0.0629
COCCOC(=O)N1C(=O)[C@@]2(c3cc(C#CCC(C(=O)OC)C(=O)OC)ccc31)[C@H](C(N)=O)[C@H]1C(=O)O[C@H](c3ccccc3)[C@H](c3ccccc3)N1[C@@H]2c1ccc(O)cc1 | -0.181 | -0.187 | -1.52 | -3.37 | -4.02 | -0.864 | 2.05 (inactive) | -1.19 | -2.07 | 0.163 (inactive) | -0.0776 | 2.28 (inactive) | -2.92 (inactive) | -0.667 (inactive) | 6.87 (inactive) | 3.96 (inactive) | 0.714 (inactive) | 0.537 (inactive) | -4.48 | 0.0727
C=CCNC(=O)[C@H]1[C@@H]2C(=O)O[C@@H](c3ccccc3)[C@@H](c3ccccc3)N2[C@@H](c2ccc(OCCO)cc2)[C@]12C(=O)Nc1ccc(C#CC3(O)CCCCCC3)cc12 | 1.17 | 1.36 | -0.0346 | -2.27 | -1.41 | -1.57 | 0.43 (inactive) | -0.819 | -0.535 | 1.31 (inactive) | -0.311 | 0.868 (inactive) | -0.823 (inactive) | -0.0685 (inactive) | 0.898 (inactive) | 2.62 (inactive) | 0.352 (inactive) | 0.988 (inactive) | -0.987 | -0.224
